Measurements taken from PubChem BioAssay (Tox21).
Records with an inconclusive call do not appear. Unmarked numbers belong to inactive results. Active and inactive are the calls of the source. The call rests on the fitted dose curve; in most records, active means well fitted inhibition curve with a large enough effect in the repeat runs; inconclusive means weak or mixed curves; inactive means no such curve, though single readings can be large or run the other way.

molecular target: Cytochrome P450 2D6 (Homo sapiens) (UniProt P10635); assay: Cytochrome P450 Family 2 Subfamily D Member 6 (CYP2D6) small molecule antagonists: luciferase reporter qHTS assay (AID 1671196); conditions: P450-Glo CYP2D6 enzyme assay, luciferin luminescence, 1 h; series mostly up to 115 µM; activity change, negative = inhibition: at the top concentration; further: nearly all actives have a fitted effect of over 50% in size
Sequence (P10635 whole entry, looked up): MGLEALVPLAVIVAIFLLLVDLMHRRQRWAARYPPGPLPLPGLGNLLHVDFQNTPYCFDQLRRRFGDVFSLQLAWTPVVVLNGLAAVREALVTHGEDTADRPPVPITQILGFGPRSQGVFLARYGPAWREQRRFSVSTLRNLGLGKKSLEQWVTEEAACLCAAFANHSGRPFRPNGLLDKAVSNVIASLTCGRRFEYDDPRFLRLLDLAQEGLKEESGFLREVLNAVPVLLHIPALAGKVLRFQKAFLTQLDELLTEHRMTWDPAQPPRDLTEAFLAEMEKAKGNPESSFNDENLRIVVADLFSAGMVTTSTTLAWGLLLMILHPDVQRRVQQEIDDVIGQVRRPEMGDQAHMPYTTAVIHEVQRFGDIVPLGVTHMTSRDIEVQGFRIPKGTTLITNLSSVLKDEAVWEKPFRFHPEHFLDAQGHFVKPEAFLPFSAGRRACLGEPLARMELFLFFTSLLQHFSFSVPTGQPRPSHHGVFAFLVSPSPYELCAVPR
How it was run: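 Cell-free P450-Glo system: CYP2D6 with proluciferin substrate was pre-incubated with compound for 10 min, then reacted with NADPH regeneration for 1 h at room temperature. Luciferin product was detected after 20 min, and data were reported as relative luminescence units.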
On the % scale 0 is the no-effect control and ±100 the full control effect; potency means the concentration at half of the fitted maximal effect.

Question: Which Potency does the source give for `Cc1nc2ccc(Cl)cc2[nH]1` here?
Answer: Its Potency is 31.7 µM (active).

Question: With `CCOC(=O)c1ccc(N(C)C)cc1` as the molecule, how does the “activity change, negative = inhibition” value read?
Answer: Its value is -15.3%.

Question: Which “activity change, negative = inhibition” value does the source give for `C[Si](C)(C)O[Si](O)(O)O` here?
Answer: The value was -6.3%.

Question: Which Potency does the source give for `CCC(C)SSC(C)CC` (stereo not given) here?
Answer: Its Potency is 31.7 µM (active).

Question: `CC(C)(C)OC=O` was tested. Which “activity change, negative = inhibition” value did it give?
Answer: Its value is -0.991%.

Question: Which “activity change, negative = inhibition” value does the source give for `CCNC(=O)C(C)OC(=O)Nc1ccccc1` (stereo not given) here?
Answer: The value was -5.88%.

Question: Which “activity change, negative = inhibition” value does the source give for `C=CCN(CC=C)CC=C` here?
Answer: Its value is -11.4%.

Question: For `Cc1cc(=O)oc2cc(O[C@@H]3SC[C@@H](O)[C@H](O)[C@H]3O)ccc12`, which “activity change, negative = inhibition” value is on record?
Answer: Its value is 3.95% [at 53 µM].

Question: `COc1ccccc1N1CCN(CC(O)COc2cc(OC)c(OC)c(OC)c2)CC1` (stereo not given) was tested. Which “activity change, negative = inhibition” value did it give?
Answer: Its value is -23.3% [at 53 µM].

Question: How did the “activity change, negative = inhibition” value turn out when `COC(=O)c1cc(Cl)c(NC(C)=O)cc1OC` was run?
Answer: Its value is 3.84% [at 53 µM].

Question: How did the “activity change, negative = inhibition” value turn out when `O=Cc1ccc(C(=O)O)cc1` was run?
Answer: Its value is -13.2%.

Question: How did the “activity change, negative = inhibition” value turn out when `O=S(=O)(O)c1cc(I)c(O)c2ncccc12` was run?
Answer: Its value is -7.99% [at 53 µM].

Question: How did the “activity change, negative = inhibition” value turn out when `CC(C)(C)c1ccc(C(=O)CCCCl)cc1` was run?
Answer: Its value is 2.88% [at 53 µM].

Question: For `CC(C)(C)C(=O)CC(=O)C(C)(C)C`, which “activity change, negative = inhibition” value is on record?
Answer: Its value is -14%.

Question: How did the “activity change, negative = inhibition” value turn out when `C=CC(=O)CC` was run?
Answer: The value was -7.88%.

Question: How did the “activity change, negative = inhibition” value turn out when `CCCCC(O)/C=C(C)/C=C/C=C/C(=O)N1CCCC1=O` (stereo not given) was run?
Answer: Its value is -9.8% [at 53 µM].

Question: How did the “activity change, negative = inhibition” value turn out when `CCN1CCN(C(=O)N[C@@H](C(=O)N[C@@H]2C(=O)N3[C@@H]2SC(C)(C)[C@H]3C(=O)O)c2ccccc2)C(=O)C1=O` was run?
Answer: The value was -9.28% [at 53 µM].

Question: Which “activity change, negative = inhibition” value does the source give for `COc1ccc2cc(CCC(C)=O)ccc2c1` here?
Answer: Its value is -11.6% [at 53 µM].

Question: With `c1coc(Cn2cccc2)c1` as the molecule, how does the “activity change, negative = inhibition” value read?
Answer: The value was -10.3%.

Question: With `CCC(C)c1nccnc1OC` (stereo not given) as the molecule, how does the “activity change, negative = inhibition” value read?
Answer: The value was 1.66%.

Question: How did the “activity change, negative = inhibition” value turn out when `C=C(C)C(=O)OCCOC1CC2CC1C1C=CCC21` (stereo not given) was run?
Answer: Its value is -13.2%.

Question: `Cc1ccc(OC(=O)CC(C)C)cc1` was tested. Which “activity change, negative = inhibition” value did it give?
Answer: The value was -10.7%.

Question: `COC(=O)c1c(C)cc(O)c(C)c1O` was tested. Which Potency did it give?
Answer: Its Potency is 31.7 µM (active).

Question: With `O=CN1CCCCC1` as the molecule, how does the “activity change, negative = inhibition” value read?
Answer: Its value is 0.734%.

Question: `NS(=O)(=O)c1cc2c(cc1C(F)(F)F)NCNS2(=O)=O` was tested. Which “activity change, negative = inhibition” value did it give?
Answer: The value was 0.65% [at 53 µM].

Question: For `CC(=O)c1ccc(O)c(C(N)=O)c1`, which “activity change, negative = inhibition” value is on record?
Answer: The value was 2.63% [at 53 µM].

Question: `c1cc2ccc3ccc4ccc5cccc6c(c1)c2c3c4c56` was tested. Which activity change, negative = inhibition did it give?
Answer: The activity change, negative = inhibition was 0.702% [at 4.07 µM].

Question: With `O=C(O)/C=C(\CC(=O)O)C(=O)O` as the molecule, how does the “activity change, negative = inhibition” value read?
Answer: Its value is -11.5% [at 53 µM].

Question: Which “activity change, negative = inhibition” value does the source give for `Cc1cc(C)c(C)c(C)c1` here?
Answer: The value was 1.8%.

Question: For `O=C1CC2(CCCC2)CC(=O)N1CCNCC1COc2ccccc2O1` (stereo not given), which Potency is on record?
Answer: The Potency was 0.309 µM (active).

Question: With `CC[C@@]1(c2ccccc2)NC(=O)N(C)C1=O` as the molecule, how does the “activity change, negative = inhibition” value read?
Answer: Its value is -55.3% [at 53 µM].

Question: With `C[C@@H]1CCC[C@H](C)N1CCCC(O)(c1ccccc1)c1ccccn1` (stereo not given in full) as the molecule, how does the Potency read?
Answer: The Potency was 0.692 µM (active).

molecular target: Cytochrome P450 2C19 (Homo sapiens) (UniProt P33261); assay: Cytochrome P450 Family 2 Subfamily C Member 19 (CYP2C19) small molecule antagonists: luciferase reporter qHTS assay (AID 1671197); conditions: P450-Glo CYP2C19 enzyme, luciferin luminescence, 1 h; series mostly up to 115 µM; activity change, negative = inhibition: at the top concentration; further: nearly all actives have a fitted effect of over 65% in size
Sequence (P33261 whole entry, looked up): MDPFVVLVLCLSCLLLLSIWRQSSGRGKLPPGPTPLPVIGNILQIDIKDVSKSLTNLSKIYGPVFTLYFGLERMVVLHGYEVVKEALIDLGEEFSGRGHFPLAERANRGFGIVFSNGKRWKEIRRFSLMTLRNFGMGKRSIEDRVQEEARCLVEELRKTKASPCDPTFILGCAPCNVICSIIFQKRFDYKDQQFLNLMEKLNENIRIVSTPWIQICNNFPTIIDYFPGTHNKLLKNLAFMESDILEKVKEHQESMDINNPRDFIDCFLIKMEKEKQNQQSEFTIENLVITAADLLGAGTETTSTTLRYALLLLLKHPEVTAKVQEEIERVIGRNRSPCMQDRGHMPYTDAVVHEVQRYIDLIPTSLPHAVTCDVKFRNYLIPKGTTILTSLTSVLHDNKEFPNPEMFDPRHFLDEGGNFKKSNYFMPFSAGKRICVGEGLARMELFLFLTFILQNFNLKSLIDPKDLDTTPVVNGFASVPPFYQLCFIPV
How it was run: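 First, compounds are pinned into enzyme-substrate mix and held 10 min at room temperature. Second, NADPH regeneration solution is added and plates incubate 1 h at 37C. Third, detection reagent is added and luminescence read after 20 min.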

Question: Which Potency does the source give for `CCOC(=O)c1ccc(N(C)C)cc1` here?
Answer: The Potency was 22.4 µM (active).

Question: With `CC(C)(C)OC=O` as the molecule, how does the “activity change, negative = inhibition” value read?
Answer: Its value is -24.1%.

Question: How did the Potency turn out when `CCNC(=O)C(C)OC(=O)Nc1ccccc1` (stereo not given) was run?
Answer: The Potency was 79.6 µM (active).

Question: With `C=CCN(CC=C)CC=C` as the molecule, how does the “activity change, negative = inhibition” value read?
Answer: The value was -9.27%.

Question: Which “activity change, negative = inhibition” value does the source give for `Cc1cc(=O)oc2cc(O[C@@H]3SC[C@@H](O)[C@H](O)[C@H]3O)ccc12` here?
Answer: Its value is -6.4% [at 52.9 µM].

Question: `COc1ccccc1N1CCN(CC(O)COc2cc(OC)c(OC)c(OC)c2)CC1` (stereo not given) was tested. Which “activity change, negative = inhibition” value did it give?
Answer: The value was 30.6% [at 52.9 µM].

Question: `COC(=O)N/N=C/c1c[n+]([O-])c2ccccc2[n+]1[O-]` was tested. Which “activity change, negative = inhibition” value did it give?
Answer: The value was 8.68% [at 52.9 µM].

Question: For `COC(=O)c1cc(Cl)c(NC(C)=O)cc1OC`, which “activity change, negative = inhibition” value is on record?
Answer: Its value is 30.7% [at 52.9 µM].

Question: How did the Potency turn out when `CC(=O)Nc1ccc(OCCOCCOc2ccc(NC(C)=O)cc2)cc1` was run?
Answer: The Potency was 17.4 µM (active).

Question: `CC(O)CCCCn1c(=O)c2c(ncn2C)n(C)c1=O` (stereo not given) was tested. Which “activity change, negative = inhibition” value did it give?
Answer: Its value is 10.5% [at 52.9 µM].

Question: For `O=Cc1ccc(C(=O)O)cc1`, which “activity change, negative = inhibition” value is on record?
Answer: The value was -8.2%.

Question: `O=S(=O)(O)c1cc(I)c(O)c2ncccc12` was tested. Which “activity change, negative = inhibition” value did it give?
Answer: Its value is 8.83% [at 52.9 µM].

Question: For `CC(C)(C)c1ccc(C(=O)CCCCl)cc1`, which “activity change, negative = inhibition” value is on record?
Answer: Its value is 25.6% [at 52.9 µM].

Question: With `CC(C)(C)C(=O)CC(=O)C(C)(C)C` as the molecule, how does the “activity change, negative = inhibition” value read?
Answer: Its value is -18%.

Question: `C=CC(=O)CC` was tested. Which “activity change, negative = inhibition” value did it give?
Answer: Its value is 15.5%.

Question: For `CCCCC(O)/C=C(C)/C=C/C=C/C(=O)N1CCCC1=O` (stereo not given), which “activity change, negative = inhibition” value is on record?
Answer: Its value is 9.52% [at 52.9 µM].

Question: `COc1ccc2cc(CCC(C)=O)ccc2c1` was tested. Which Potency did it give?
Answer: The Potency was 11 µM (active).

Question: For `c1coc(Cn2cccc2)c1`, which “activity change, negative = inhibition” value is on record?
Answer: The value was 11.4%.

Question: `C=C(C)C(=O)OCCOC1CC2CC1C1C=CCC21` (stereo not given) was tested. Which Potency did it give?
Answer: Its Potency is 30.3 µM (active).

Question: For `Cc1ccc(OC(=O)CC(C)C)cc1`, which “activity change, negative = inhibition” value is on record?
Answer: Its value is 3.16%.

Question: `O=CN1CCCCC1` was tested. Which “activity change, negative = inhibition” value did it give?
Answer: The value was -19.5%.

Question: How did the “activity change, negative = inhibition” value turn out when `CC(=O)c1ccc(O)c(C(N)=O)c1` was run?
Answer: Its value is -12.8% [at 52.9 µM].

Question: `c1cc2ccc3ccc4ccc5cccc6c(c1)c2c3c4c56` was tested. Which activity change, negative = inhibition did it give?
Answer: The activity change, negative = inhibition was -3.91% [at 4.07 µM].

Question: Which “activity change, negative = inhibition” value does the source give for `Cc1cc(C)c(C)c(C)c1` here?
Answer: The value was -18%.

Question: Which “activity change, negative = inhibition” value does the source give for `O=C1CC2(CCCC2)CC(=O)N1CCNCC1COc2ccccc2O1` (stereo not given) here?
Answer: Its value is -21.1% [at 52.9 µM].

Question: For `C[C@@H]1CCC[C@H](C)N1CCCC(O)(c1ccccc1)c1ccccn1` (stereo not given in full), which “activity change, negative = inhibition” value is on record?
Answer: Its value is 4.4% [at 52.9 µM].

Question: How did the “activity change, negative = inhibition” value turn out when `CN(C)CCC[C@@]1(c2ccc(F)cc2)OCc2cc(C#N)ccc21` was run?
Answer: Its value is 10.2% [at 52.9 µM].

Question: How did the “activity change, negative = inhibition” value turn out when `CCOC(=O)[C@H](CCc1ccccc1)N[C@H]1CS[C@H](c2cccs2)CN(CC(=O)O)C1=O` was run?
Answer: The value was -12.8% [at 52.9 µM].
